The campaign covered roughly 360,000 compounds. About 7,500 (2.1%) were called active. A call without a number means that no potency is given here. Not shown: some 8% with an inconclusive outcome. For the sample, actives were picked, then their nearest neighbours and some compounds at random. Unmarked numbers belong to inactive results. Calls come from the whole dose curve; as a rule, active = well fitted cell-killing curve with a large enough effect; inconclusive = small, poorly fitted or top-dose-only effect, or effect the other way, or another doubt; inactive = no such curve, though single readings can be large or run the other way.
Experiment: qHTS for induction of synthetic lethality in tumor cells producing 2HG: qHTS for the HT-1080-IDH1KD cell line
Settings: HT-1080 IDH1 knockdown viability, ATP luminescence, 48 h; series mostly up to 46.1 µM
Procedure, shortened: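 Cytotoxicity counter-line: IDH1KD HT-1080, 48 h, CellTiter-Glo. Curves classed by r2, magnitude and activity.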
Potency is the fitted concentration of half-maximal effect.

Row | SMILES | Potency | activity, negative = toxicity
1 | CCOC(=O)CSC1=C(C#N)C(c2sccc2C)CC(=O)N1 (centres undefined) | 1.41 µM (active) | –
2 | Cc1nc2c(OCc3ccc(Cl)cc3Cl)cccn2c1N(C)CC1CC1 | 14.6 µM (active) | –
3 | COc1ccc(-c2nn(-c3ccccc3)cc2/C=C\C(=O)N2CCOCC2)cc1[N+](=O)[O-] | inactive | –
4 | CSCCC(C(=O)NC(C)(C)C)n1c(-c2ccccc2)nc2ccccc21 (centres undefined) | inactive | –
5 | CC1(C(=O)Nc2cccnc2)Cc2c(-c3ccccc3)ccnc2O1 (centres undefined) | inactive | –
6 | OC[C@@H]1CN(Cc2ccc(Cl)cc2)C[C@H](n2cnc3c(NCc4ccncc4)ncnc32)O1 | inactive | –
7 | CN1OC[C@@H]2CN(S(=O)(=O)c3cccc(C(F)(F)F)c3)[C@H](c3ccc(-c4cc5ccccc5o4)cc3)C[C@@H]21 | inactive | –
8 | CC(C)(C)C(=O)c1c(N)[nH]c(C(=O)c2ccccc2)c1-c1ccc(F)cc1 | inactive | –
9 | NC(=O)NC(CC(=O)NNC(=O)c1ccccn1)c1ccc(Cl)cc1 (centres undefined) | inactive | –
10 | Nc1cc(C(=O)N2CCN(c3ccccc3Cl)CC2)ccc1N1CC2CC(C1)c1cccc(=O)n1C2 (centres undefined) | inactive | –
11 | CC(=O)N(Cc1cc(=O)[nH]c2ccccc12)c1ccc(C)cc1C | inactive | –
12 | CCCOc1ccccc1C1CC(=O)Nc2cc3c(cc21)OCO3 (centres undefined) | 1.84 µM (active) | –
13 | C[C@H]1CN([C@@H](C)CO)C(=O)CCCn2nncc2CO[C@@H]1CN(C)Cc1ccc(Oc2ccccc2)cc1 | inactive | –
14 | Nc1ncnc2c1ncn2[C@@H]1O[C@H](C(=O)NS(=O)(=O)c2c(Cl)nc3sccn23)[C@@H](O)[C@H]1O | inactive | –
15 | CC(C)[C@H](NC(=O)N1CC(=O)Nc2ccccc21)C(=O)N[C@@H](Cc1c[nH]c2ccccc12)C(=O)O | inactive | –
16 | CC1(C)CCc2cc(S(=O)(=O)N3CCN(c4nc(-c5cccs5)nc5ccccc45)CC3)ccc2O1 | inactive | –
17 | COc1ccc(/C=C/C(=O)N2CCCC2)cc1OC | inactive | –
18 | Oc1ccccc1-c1cc(-c2ccc(Cl)cc2)n[nH]1 | 16.4 µM (active) | –
19 | C[C@@H]1CN([C@@H](C)CO)C(=O)CCCn2cc(nn2)CO[C@H]1CN(C)S(=O)(=O)c1ccc(-n2cccn2)cc1 | inactive | –
20 | CNC(=O)C[C@H]1C(=O)N(Cc2ccccc2)C[C@@H]1CSC | inactive | –
21 | CC(C)CN1CCC1(C)C(=O)Nc1ccc(OC(F)F)cc1 (centres undefined) | inactive | –
22 | CCNC(=O)c1ccc(OCC(=O)Nc2ccc(F)cc2)c(OC)c1 | inactive | –

Row | SMILES | Potency | activity, negative = toxicity
23 | Cc1nn(-c2ccccc2)c(Cl)c1/C=N/NC(=O)c1nn(C)cc1[N+](=O)[O-] | inactive | –
24 | C[C@@H]1CN([C@@H](C)CO)C(=O)c2cc(Br)cnc2O[C@H]1CN(C)Cc1ccc(-c2ccccc2)cc1 | inactive | –
25 | COc1ccc(COC(=O)NC(C(=O)O)c2ccccc2)cc1 (centres undefined) | inactive | –
26 | Nc1ncnc2c1ncn2[C@@H]1O[C@H](C(=O)N2CCSC2)[C@@H](O)[C@H]1O | inactive | –
27 | O=C(c1ccccc1)N1CCN(c2cc(-c3ccccc3)nc3cc(-c4cccc(Cl)c4)nn23)CC1 | inactive | –
28 | CCn1c(/C=C/c2ccc([N+](=O)[O-])o2)nc2ccccc2c1=O | 2.59 µM (active) | –
29 | COC(=O)C1C(=O)c2c([nH]c(C(=O)OCCSC)c2C)CC1C (centres undefined) | inactive | –
30 | CCN(CC)C(=O)C1=C(C)N(Cc2ccc(OC)cc2)C(=O)C(CC(=O)NCCCCc2ccccc2)C1 (centres undefined) | inactive | –
31 | CCCCN1CC(N2CCN(Cc3cccc(C)c3)CC2)CS1(=O)=O (centres undefined) | inactive | –
32 | c1ccc(Cn2nnc3c(NCC4CC4)ncnc32)cc1 | inactive | –
33 | COc1ccc(NC(=O)c2sc(=O)n(Cc3ccc(S(=O)(=O)N(C)C)cc3)c2C)cc1 | inactive | –
34 | CC(=O)c1cc(CN2CCC(C(=O)Nc3cccc(-c4cscn4)c3)CC2)cs1 | inactive | –
35 | CC(C)Nc1nc(NCCOc2ccccc2Cl)c2sccc2n1 | 16.4 µM (active) | –
36 | COc1ccc(C2CC(c3cccc(OC)c3)=NN2c2ccc(S(N)(=O)=O)cc2)cc1 (centres undefined) | 16.4 µM (active) | –
37 | COc1cc(NC(=O)c2[nH]cnc2C(N)=O)cc(C(=O)Nc2cccc(C(F)(F)F)c2)c1 | 20.6 µM (active) | –
38 | CCN1C(=O)[C@@H]2[C@@H]3CN(S(=O)(=O)c4ccccc4C)[C@@H](c4ccc(Cl)cc4)[C@@H]3C(=O)C[C@@H]2C1=O | inactive | –
39 | O=C(COC(=O)c1ccc([N+](=O)[O-])cc1Cl)NC(=O)c1ccccc1 | inactive | –
40 | COc1cccc(/C=N\NC(=O)C2=NNC(=O)C2C)c1O (centres undefined) | 25.9 µM (active) | –
41 | O=C(NCC(F)(F)F)c1ccc(S(=O)(=O)NCCc2ccc3c(c2)OCCO3)cc1 | inactive | –
42 | CC(=O)Nc1ccc(Nc2cc(C)nc(Nc3ccc(NC(C)=O)cc3)n2)cc1 | inactive | –
43 | Cc1ccc(S(=O)(=O)N2CC[C@H]3[C@@H](C2)C(=O)C[C@@H](c2ccccc2)N3S(=O)(=O)c2ccc(C)cc2)cc1 | inactive | –
44 | CC(=O)C[C@@H]1OC[C@H](CO)N1S(=O)(=O)c1ccc(C)cc1 | inactive | –

Row | SMILES | Potency | activity, negative = toxicity
45 | CC1(C)C2CCC1(C)C(OC(=O)c1ccc(O)cc1)C2 (centres undefined) | inactive | –
46 | O=C1/C(=C\c2ccc([N+](=O)[O-])cc2)CS(=O)(=O)C/C1=C/c1ccc([N+](=O)[O-])cc1 | 3.66 µM (active) | –
47 | c1csc(CN2CCN(Cc3cccs3)C2c2cccs2)c1 | – | -1.16% [at 9.24 µM]
48 | CC(C)NC(=O)c1ccc(Cl)cc1Cl | inactive | –
49 | COc1cc2c(cc1OC)CN(CC(=O)Nc1ccc(F)cc1)CC2 | inactive | –
50 | CC1(C(=O)NCc2ccc3c(c2)OCO3)CCN1CCc1ccccc1 (centres undefined) | inactive | –
51 | Cc1ccc(-c2csc(NC3OC(=O)c4ccccc43)n2)cc1 (centres undefined) | 11.6 µM (active) | –
52 | Cc1cc(C)nc(NS(=O)(=O)c2ccc(N3C(=O)C4CCCCC4C3=O)cc2)n1 (centres undefined) | inactive | –
53 | COc1cc(/C=C/C(=O)Nc2ccc(OC)c(S(=O)(=O)N3CCOCC3)c2)ccc1OCC#N | inactive | –
54 | CCCOc1ccc(F)cc1-c1cc(C(=O)NCc2ccc(F)cc2)[nH]n1 | inactive | –
55 | C=CCn1c2c(c3ccccc31)CCC2 | inactive | –
56 | N#CCCC(C#N)(c1cccnc1)N1CCOCC1 (centres undefined) | inactive | –
57 | CCCNC(=O)c1cc(C2CCCCN2S(=O)(=O)c2cn(C)cn2)on1 (centres undefined) | inactive | –
58 | Cc1ccc(NNC(=O)C2CCC2)cc1C | 7.31 µM (active) | –
59 | COc1cc(/C=N/NC(=O)c2cc(-c3ccccc3C)nc3ccccc23)cc(OC)c1O | inactive | –
60 | CCCOc1ccccc1-c1nc(SCCC(=O)O)n[nH]1 | inactive | –
61 | COc1ccc(CC2c3cc(OC)c(OC)cc3CC[N+]2(C)CCC(=O)OCCCCCOC(=O)CC[N+]2(C)CCc3cc(OC)c(OC)cc3C2Cc2ccc(OC)c(OC)c2)cc1OC (centres undefined) | 20.6 µM (active) | –
62 | COc1ccc(/C=C(\C#N)c2c[nH]c3ccccc23)cc1 | 0.731 µM (active) | –
63 | CCCc1c(C)nc2scc(-c3ccc(Cl)cc3)n2c1=O | inactive | –
64 | CCOC(=O)[C@H]1Nc2ccc(Cl)cc2[C@@H]2[C@H]1C1CC(c3ccccc31)N2C(=O)OCc1ccccc1 (some centres undefined) | inactive | –

From PubChem BioAssay AID686971 (National Center for Advancing Translational Sciences (NCATS), 2013)
